Compound activity: PubChem, several laboratories
PLK1 kinase inh: PLK1 (human) kinase inhibition; P53350; recombinant PLK1 kinase, TR-FRET peptide phosphorylation; inhibition, % at 10 µM; 97,000 tested, 0.53% active;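 active = inhibition of 50% or more in the single-concentration screen; inactive = inhibition below 50%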;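 also: 0% = DMSO max control and 100% = H-89 dihydrochloride min control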
EphB4 ephrin blk: blocks human EphB4 binding to ephrin-B2. P54760. EphB4 LBD / TNYL-RAW-Alexa532 peptide, fluorescence polarization. inhibition, % at 7 µM. 97,000 tested, 0.15% active. AID 720;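 active = inhibition above the screen-wide mean inhibition plus 3 SD, cut at about 15% in these data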;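 also: 0% = DMSO wells and 100% = excess unlabeled TNYL-RAW peptide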
sEH act: soluble epoxide hydrolase (human) activation | activation, % at 2 µM | purified human sEH enzymatic activity, activator screen | 91,000 tested, 0.04% active | P34913; in the data active = activation above about 37%
Target sequence (P34913 whole entry, looked up): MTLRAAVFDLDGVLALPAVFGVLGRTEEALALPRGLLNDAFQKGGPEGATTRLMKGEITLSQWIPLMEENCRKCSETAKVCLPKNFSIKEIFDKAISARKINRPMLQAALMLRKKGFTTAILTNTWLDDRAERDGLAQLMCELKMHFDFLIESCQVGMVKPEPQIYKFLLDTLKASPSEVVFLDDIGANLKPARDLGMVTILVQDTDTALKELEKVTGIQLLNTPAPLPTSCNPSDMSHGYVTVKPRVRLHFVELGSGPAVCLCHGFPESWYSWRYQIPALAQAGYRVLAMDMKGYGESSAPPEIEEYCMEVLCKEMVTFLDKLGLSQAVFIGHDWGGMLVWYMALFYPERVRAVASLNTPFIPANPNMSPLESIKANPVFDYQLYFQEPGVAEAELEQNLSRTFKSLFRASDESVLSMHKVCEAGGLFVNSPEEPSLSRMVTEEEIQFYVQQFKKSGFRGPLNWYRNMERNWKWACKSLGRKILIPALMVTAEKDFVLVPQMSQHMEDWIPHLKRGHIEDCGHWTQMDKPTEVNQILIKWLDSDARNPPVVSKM
sEH inhibitor: blocks human soluble epoxide hydrolase activity. 91,000 tested, 0.34% active. inhibition, % at 2 µM. AID 707. recombinant human sEH enzymatic activity assay. P34913; in the data active = inhibition above about 80%
Plk1 PBD FP: Plk1 (human) PBD binding inhibition; 97,000 tested, 0.13% active; inhibition, %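 (tested at about 20 µM)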; P53350; AID 693; Plk1 PBD phosphopeptide binding, fluorescence polarization; in the data active = inhibition above about 34%, passing the limit was not always enough
* hit, by the source's call. This is a sample that favours compounds with a hit; in the whole collection about 1% have one here.

For CC(=O)Nc1ccc(Oc2ncccn2)c(Cl)c1 the results were PLK1 kinase inh -21.0, EphB4 ephrin blk -2.6, sEH act -5.8, sEH inhibitor 4.8 and Plk1 PBD FP 17.6.
Screening CN(C)S(=O)(=O)c1ccc(C(=O)Nc2ccc(F)cc2F)cc1 returned PLK1 kinase inh 65.6*, EphB4 ephrin blk 1.4 and Plk1 PBD FP -7.5.
Screening Cn1c(SCC(=O)c2ccc3c(c2)OCCO3)nnc1C1CC1 returned PLK1 kinase inh 61.3*, EphB4 ephrin blk -7.7, sEH act -2.1, sEH inhibitor 1.4 and Plk1 PBD FP 3.1.
Cc1ccc2nc(SCc3nc4c(cnn4-c4ccccc4)c(=O)[nH]3)[nH]c2c1 was read as PLK1 kinase inh 53.6*, EphB4 ephrin blk -0.4, sEH act 3.8, sEH inhibitor -3.1 and Plk1 PBD FP 4.6.
For O=C(Nc1ccc(S(=O)(=O)Nc2ncccn2)cc1)c1ccc(Br)s1 the results were PLK1 kinase inh -2.5, EphB4 ephrin blk 6.0, sEH act 0.8, sEH inhibitor -2.9 and Plk1 PBD FP -14.4.
O=c1ccc(Oc2nc(N3CCOCC3)nc(N3CCOCC3)n2)n[nH]1 was read as PLK1 kinase inh -1.7, EphB4 ephrin blk -5.7, sEH act 22.9, sEH inhibitor -18.5 and Plk1 PBD FP -0.3.
Screening CCOC(=O)NC1(C(F)(F)F)C(=O)N(Cc2ccccc2)C2=C1C(=O)CC(C)(C)C2 (stereo unspecified) returned PLK1 kinase inh -6.6, EphB4 ephrin blk 6.0, sEH act -2.5, sEH inhibitor 4.2 and Plk1 PBD FP -16.3.
`CC1=Nc2ccccc2/C1=C\c1nc(-c2ccc(C(F)(F)F)cc2)oc1O` gave PLK1 kinase inh -26.8, EphB4 ephrin blk 24.8*, sEH act 21.8, sEH inhibitor -19.6 and Plk1 PBD FP -45.5.
Screening Cc1c(Cl)c([N+](=O)[O-])nn1Cc1ccc(C(=O)N/N=C\c2cccc(Br)c2)o1 returned PLK1 kinase inh -8.5, EphB4 ephrin blk 4.0, sEH act -95.5, sEH inhibitor 95.6* and Plk1 PBD FP -12.0.
Screening Cc1ccc(N(CC(=O)NC2CCCC2)C(=O)CCCC(=O)Nc2ccccn2)cc1C returned PLK1 kinase inh 57.5*, EphB4 ephrin blk 4.2 and Plk1 PBD FP -5.2.
`COC(=O)CSC1=C(C#N)C(c2ccc(C)cc2)C2=C(CCCC2=O)N1` (stereo unspecified) gave PLK1 kinase inh -9.6, EphB4 ephrin blk 16.1*, sEH act -10.4, sEH inhibitor 10.0 and Plk1 PBD FP -15.9.
For O=C(NCc1ccc2c(c1)OCO2)c1ccc(N2C(=O)C3CCCCC3C2=O)cc1 (stereo unspecified) the results were PLK1 kinase inh -3.1, EphB4 ephrin blk 1.8, sEH act -21.2, sEH inhibitor 23.7 and Plk1 PBD FP 5.8.
`O=C(O)c1ccc(CSc2n[nH]c(-c3ccco3)n2)cc1` gave PLK1 kinase inh 1.3, EphB4 ephrin blk 15.4*, sEH act 15.6, sEH inhibitor -15.7 and Plk1 PBD FP -4.1.
Cc1oc(-c2ccc(Cl)cc2)nc1CS(=O)CC(=O)NCCN1CCCC1 (stereo unspecified) was read as PLK1 kinase inh 59.6*, EphB4 ephrin blk -2.5 and Plk1 PBD FP -2.1.
CC(=O)Nc1nonc1NC(C)=O was read as PLK1 kinase inh -4.4, EphB4 ephrin blk 11.1, sEH act 5.7, sEH inhibitor -4.4 and Plk1 PBD FP -32.4.
`N#CCCSc1nc(N2CCOCC2)c2c(c1C#N)CCCC2` gave PLK1 kinase inh -23.8, EphB4 ephrin blk -4.5, sEH act 1.5, sEH inhibitor 2.1 and Plk1 PBD FP 11.8.
COc1ccc(C(=O)NCC(=O)NCC2COc3ccccc3O2)cc1 (stereo unspecified) was read as PLK1 kinase inh -7.6, EphB4 ephrin blk 6.4, sEH act 6.0, sEH inhibitor -4.0 and Plk1 PBD FP 2.2.
Screening CC(C)N(CCNC(=O)c1cn(C)c2ccc(S(=O)(=O)N(C)C)cc2c1=O)Cc1ccccc1 returned PLK1 kinase inh 59.2*, EphB4 ephrin blk 1.0 and Plk1 PBD FP -1.6.
COc1ccc(CNC(=O)CS(=O)Cc2nc(-c3ccccc3C)oc2C)cc1 (stereo unspecified) was read as PLK1 kinase inh 67.3*, EphB4 ephrin blk 2.4 and Plk1 PBD FP -1.1.
Screening Cc1ccc(-c2nc(CS(=O)CC(=O)NCCN(CC(C)C)CC(C)C)c(C)o2)cc1 (stereo unspecified) returned PLK1 kinase inh -13.1, EphB4 ephrin blk 1.8, sEH act -1.1, sEH inhibitor 1.1 and Plk1 PBD FP -0.9.
CCN1CCN(CC(=O)Nc2ccc(C)cc2C)C(=O)C1=O was read as PLK1 kinase inh 5.0, EphB4 ephrin blk -4.3, sEH act 2.3, sEH inhibitor -3.3 and Plk1 PBD FP 18.5.
Screening Cc1ccc(NC(=O)NNC(=O)Cn2nc(-c3ccccc3)c(-c3ccccc3)c(C#N)c2=O)cc1 returned PLK1 kinase inh -8.7, EphB4 ephrin blk 2.6, sEH act -1.0, sEH inhibitor 1.0 and Plk1 PBD FP 24.5.
Screening O=C(O)CSc1ncnc2nc[nH]c12 returned PLK1 kinase inh 33.1, EphB4 ephrin blk -1.9, sEH act -11.9, sEH inhibitor 12.6 and Plk1 PBD FP -0.5.
`Cc1cc(NC(=O)c2nn3cccnc3c2Cl)no1` gave PLK1 kinase inh -0.3, EphB4 ephrin blk 3.9, sEH act 2.7, sEH inhibitor -1.8 and Plk1 PBD FP -19.1.
For CCn1nnnc1SCC(=O)NC1CCCC1 the results were PLK1 kinase inh -4.0, EphB4 ephrin blk 2.6, sEH act -7.1, sEH inhibitor 8.8 and Plk1 PBD FP 0.8.
Cc1cc(C(=O)CSc2nnc(Nc3ccccc3F)s2)c(C)n1CC1CCCO1 (stereo unspecified) was read as PLK1 kinase inh -3.1, EphB4 ephrin blk 15.5*, sEH act -1.5, sEH inhibitor 1.2 and Plk1 PBD FP 11.2.
CCN(CC)CCNC(=O)Cn1nc(Cc2cccnc2)c2ccccc2c1=O was read as PLK1 kinase inh 61.9*, EphB4 ephrin blk -5.6 and Plk1 PBD FP -2.3.
CCC(C)c1ccc(NC(=O)c2cccs2)cc1 (stereo unspecified) was read as PLK1 kinase inh -0.4, EphB4 ephrin blk -0.4, sEH act -89.9, sEH inhibitor 89.5* and Plk1 PBD FP -17.5.
For CCOC(=O)c1c(C)oc2c1c1c(c3ccccc32)OCN(Cc2cccnc2)C1 the results were PLK1 kinase inh -1.1, EphB4 ephrin blk 16.1*, sEH act 5.0, sEH inhibitor -5.5 and Plk1 PBD FP 8.6.
Screening CCN1CCN(CCNC(=O)C2CCCN(Cc3nc(-c4cccc(Cl)c4)oc3C)C2)CC1 (stereo unspecified) returned PLK1 kinase inh 57.0*, EphB4 ephrin blk 0.7 and Plk1 PBD FP -2.7.
`Cc1c(Cl)cccc1N1CC(C(=O)Nc2nccs2)CC1=O` (stereo unspecified) gave PLK1 kinase inh 53.4*, EphB4 ephrin blk 1.0 and Plk1 PBD FP -4.7.
Cc1cc(O)cc(O)c1-c1onc(C(F)(F)F)c1-c1cscn1 was read as PLK1 kinase inh 58.0*, EphB4 ephrin blk 5.7, sEH act -8.2, sEH inhibitor 9.3 and Plk1 PBD FP 15.4.
